# Results reported in the supplement of paper PMC3545927.
# Some of the results follow. How many sequences the whole screen found active is unknown.
# Biological target: furin, P09958
# Experiment: furin cleavage Z-score vs untreated control; higher = more cleavage, active = 3.5 or more, inactive = 1 or less, 8 variable residues between constant flanks
# Method in brief: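 Magnetic beads held 8-mer peptides by the N-terminus, each fused to a cDNA oligonucleotide, and purified furin was added for 7.5, 15 or 30 min. Released DNA was sequenced after PCR adapter tagging. The cleavage Z-score is the log count relative to furin-free reactions, lowess-adjusted and divided by median absolute deviation.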
# 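Further: purified furin at 1:10 enzyme:substrate in 50 mM HEPES pH 7.5.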
# Sequence of furin, P09958 (P09958 whole entry): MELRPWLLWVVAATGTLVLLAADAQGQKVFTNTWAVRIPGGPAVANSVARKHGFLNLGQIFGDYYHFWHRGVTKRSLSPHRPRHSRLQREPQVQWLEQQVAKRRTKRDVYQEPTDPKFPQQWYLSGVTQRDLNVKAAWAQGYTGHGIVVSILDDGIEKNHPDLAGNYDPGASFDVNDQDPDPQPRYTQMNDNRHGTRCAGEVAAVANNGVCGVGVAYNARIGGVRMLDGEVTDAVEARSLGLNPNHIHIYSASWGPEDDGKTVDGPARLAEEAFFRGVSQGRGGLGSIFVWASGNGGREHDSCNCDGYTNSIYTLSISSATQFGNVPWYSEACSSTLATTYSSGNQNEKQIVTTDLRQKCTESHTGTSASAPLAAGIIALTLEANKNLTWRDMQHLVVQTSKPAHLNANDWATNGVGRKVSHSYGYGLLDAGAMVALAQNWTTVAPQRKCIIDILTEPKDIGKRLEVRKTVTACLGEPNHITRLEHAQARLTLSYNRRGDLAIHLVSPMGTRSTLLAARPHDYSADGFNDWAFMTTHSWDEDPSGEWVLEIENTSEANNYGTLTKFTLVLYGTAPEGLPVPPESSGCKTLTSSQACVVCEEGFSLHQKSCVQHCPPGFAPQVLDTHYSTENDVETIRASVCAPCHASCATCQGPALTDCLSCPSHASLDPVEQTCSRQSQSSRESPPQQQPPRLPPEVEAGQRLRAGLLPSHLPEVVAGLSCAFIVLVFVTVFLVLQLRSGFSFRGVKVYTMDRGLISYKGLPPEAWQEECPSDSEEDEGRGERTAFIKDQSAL
Sequence,furin cleavage Z-score (7.5 min),furin cleavage Z-score (15 min),furin cleavage Z-score (30 min)
CARGPRAVSTAGNASASA [FS-2334],0.54 (inactive),0.906 (inactive),1.4
CARRSRSSYTAGNASASA [FS-3070],-0.67 (inactive),0.865 (inactive),2.05
CARCPRQVSTAGNASASA [FS-3216],4.16 (active),3.66 (active),6.67 (active)
CARRSRSPRTAGNASASA [FS-3069],8.32 (active),10.6 (active),7.67 (active)
CADFEVVTSTAGNASASA [HC2287],0.0621 (inactive),-1.1 (inactive),-1.43 (inactive)
CASRSRSPRPAGNASASA [FS-1283],-0.34 (inactive),0.132 (inactive),-0.275 (inactive)
CARAARGTIGAGNASASA [FS-2879],-0.0204 (inactive),-0.846 (inactive),0.286 (inactive)
CARRSRKVGSAGNASASA [FS-2455],-0.487 (inactive),0.947 (inactive),0.792 (inactive)
CARRVRIVSRAGNASASA [FS-1923],-0.897 (inactive),0.174 (inactive),1.35
CARAARHVVAAGNASASA [FS-1988],0.916 (inactive),2.53,4.88 (active)
CARAARSRGAAGNASASA [FS-2324],-0.759 (inactive),-0.113 (inactive),-0.259 (inactive)
CARRSRDVSCAGNASASA [FS-2519],4.17 (active),5.01 (active),5.69 (active)
CAEVPCHTPSAGNASASA [HC2378],0.816 (inactive),0.745 (inactive),1.13
CAAGYSGGDIAGNASASA [HC1647],-1.51 (inactive),-1.76 (inactive),-1.36 (inactive)
CARAARVPRTAGNASASA [FS-1476],7.67 (active),5.53 (active),4.3 (active)
CARAARFAKTAGNASASA [FS-1885],-1.44 (inactive),0.407 (inactive),0.00762 (inactive)
CARRFRVVSGAGNASASA [FS-1774],0.247 (inactive),-0.792 (inactive),-0.178 (inactive)
CARRSRSSSRAGNASASA [FS-2600],0.0891 (inactive),0.74 (inactive),0.299 (inactive)
CARRSRNVSTAGNASASA [FS-2083],1.86,4.41 (active),5.4 (active)
CARAARRAAGAGNASASA [FS-1678],-0.697 (inactive),-0.053 (inactive),-1.33 (inactive)
CARGSLLSPRAGNASASA [HC735],0.168 (inactive),-0.587 (inactive),-0.591 (inactive)
CARNKRTCSEAGNASASA [FS-2161],4.64 (active),4.66 (active),4.26 (active)

Sequence,furin cleavage Z-score (7.5 min),furin cleavage Z-score (15 min),furin cleavage Z-score (30 min)
CAGSATLCSAAGNASASA [HC294],-0.289 (inactive),-0.124 (inactive),-0.454 (inactive)
CADNTTTSSEAGNASASA [HC1342],-1.15 (inactive),0.112 (inactive),-0.634 (inactive)
CARNKRTCSAAGNASASA [FS-2160],2.24,3.57 (active),2.82
CAEVPCHRHSAGNASASA [HC2395],0.115 (inactive),0.712 (inactive),1.03
CAECHSTDATAGNASASA [HC819],-0.594 (inactive),-1.11 (inactive),0.253 (inactive)
CALFAGVDAEAGNASASA [HC349],-0.796 (inactive),-0.738 (inactive),-0.0117 (inactive)
CAASAVLKRDAGNASASA [FS-751],0.168 (inactive),-1.94 (inactive),1.16
CAASGREGRDAGNASASA [FS-402],-0.371 (inactive),-0.657 (inactive),-0.187 (inactive)
CALGDREKRDAGNASASA [FS-548],4.49 (active),4.22 (active),4.54 (active)
CAIKDRNKRDAGNASASA [FS-251],11.9 (active),10.9 (active),8.42 (active)
CAFSAREKRDAGNASASA [FS-587],10.7 (active),11.3 (active),9.1 (active)
CAEVVTSTWYAGNASASA [HC2249],-1.56 (inactive),-0.21 (inactive),-0.098 (inactive)
CALKKRSYFGAGNASASA [FS-2870],0.606 (inactive),0.802 (inactive),1.4
CAEVVNSTWVAGNASASA [HC138],0.467 (inactive),-0.699 (inactive),1.06
CAPPSREKKVAGNASASA [FS-1051],-1.64 (inactive),-0.193 (inactive),0.495 (inactive)
CAGAGRARRRAGNASASA [FS-995],-0.00606 (inactive),2.14,1.07
CADVNRLKREAGNASASA [FS-648],14.4 (active),13.9 (active),11.5 (active)
CAPPSRARRRAGNASASA [FS-73],5.98 (active),6.69 (active),6.77 (active)
CALLSRKKREAGNASASA [FS-271],8.61 (active),6.86 (active),6.5 (active)
CALLSRPLRGAGNASASA [FS-1229],-0.34 (inactive),-0.208 (inactive),-1.05 (inactive)
CALLSRKRRRAGNASASA [FS-1539],11.7 (active),12.2 (active),9.16 (active)
